# Among all 310,000 compounds or so, about 14,000 (4.5%) showed an effect of 50% or more. The effect is printed as a negative number. The sample holds strong results, similar compounds and a random draw of the others, so the mix is not that of the screen.
# Target: human ether-à-go-go-related gene (hERG) potassium channel (human, UniProt Q12809)
# Assay: primary screen, population patch clamp on CHO cells stably expressing hERG; higher = less effect of the substance
# 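Also: peak tail current of the secondary pulse compared with the same well before compound.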
# human ether-à-go-go-related gene (hERG) potassium channel, sequence (Q12809 whole entry, looked up): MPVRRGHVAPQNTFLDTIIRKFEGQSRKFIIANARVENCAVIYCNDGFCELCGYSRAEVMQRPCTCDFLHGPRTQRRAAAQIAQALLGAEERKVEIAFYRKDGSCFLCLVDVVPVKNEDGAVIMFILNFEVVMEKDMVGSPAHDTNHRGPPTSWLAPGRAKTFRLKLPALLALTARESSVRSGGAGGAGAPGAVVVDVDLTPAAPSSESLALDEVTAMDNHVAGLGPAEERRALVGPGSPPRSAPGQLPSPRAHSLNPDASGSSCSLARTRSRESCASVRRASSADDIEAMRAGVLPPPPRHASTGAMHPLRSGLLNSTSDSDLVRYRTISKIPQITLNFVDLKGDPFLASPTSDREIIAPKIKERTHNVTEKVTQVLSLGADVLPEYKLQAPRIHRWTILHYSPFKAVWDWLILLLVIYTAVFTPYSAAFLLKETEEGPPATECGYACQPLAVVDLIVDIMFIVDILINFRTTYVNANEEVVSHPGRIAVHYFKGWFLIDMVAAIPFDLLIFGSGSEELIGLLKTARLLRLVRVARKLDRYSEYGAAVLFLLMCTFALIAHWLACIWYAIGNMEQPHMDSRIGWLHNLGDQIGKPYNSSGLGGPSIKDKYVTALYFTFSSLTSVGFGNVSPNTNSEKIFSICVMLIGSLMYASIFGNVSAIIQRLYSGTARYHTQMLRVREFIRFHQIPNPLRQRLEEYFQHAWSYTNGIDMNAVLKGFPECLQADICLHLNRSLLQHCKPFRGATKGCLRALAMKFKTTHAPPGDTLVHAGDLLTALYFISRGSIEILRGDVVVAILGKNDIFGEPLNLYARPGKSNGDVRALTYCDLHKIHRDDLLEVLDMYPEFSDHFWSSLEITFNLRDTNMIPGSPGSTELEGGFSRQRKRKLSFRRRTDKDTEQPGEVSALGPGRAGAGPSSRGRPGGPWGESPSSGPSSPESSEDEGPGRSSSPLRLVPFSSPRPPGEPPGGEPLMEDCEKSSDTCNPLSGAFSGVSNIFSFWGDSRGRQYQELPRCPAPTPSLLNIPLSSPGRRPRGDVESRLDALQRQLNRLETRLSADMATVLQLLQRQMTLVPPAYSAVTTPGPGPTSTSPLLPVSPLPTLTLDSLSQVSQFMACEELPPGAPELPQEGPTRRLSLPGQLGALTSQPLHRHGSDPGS
row,SMILES,"hERG current change (%, negative = inhibition) at 10uM [%]"
1,CC1C(=O)N2CCCc3cc(S(=O)(=O)N4CCC(C(N)=O)CC4)cc1c32 (centres unmarked),7.24
2,CCN(CC)CCOCCOc1ccccc1F,-3.91
3,CN(C)S(=O)(=O)c1cccc(C(=O)Nc2ccc3c(c2)CCC3)c1,-21.9
4,COc1cccc(N2CCN(C(=O)CCc3nnc4ccc(N5CCCC5)nn34)CC2)c1,-28.7
5,O=C(Nc1nccs1)c1nc[nH]c1C(=O)NCc1ccccc1,3.34
6,Cl.Oc1ccccc1Nc1nc(NCc2ccco2)c2ccccc2n1,-29.3
7,COc1ccc(-c2noc(CN(C(=O)c3c(-c4ccccc4Cl)noc3C)C(C)C)n2)cc1,14.8
8,COc1ccc(C(C)(C)C)cc1NC(=O)C1C2C=CC(C2)C1C(=O)O (centres unmarked),12.5
9,O=C(c1csc2c1CCCC2)N1CCN(c2ncccn2)CC1,-25.1
10,O=C(/C=C/c1ccccc1)Nc1cc(NC(=O)/C=C/c2ccccc2)cc(C(=O)O)c1,21.4
11,COc1cc(C(=O)N2CCN(c3ccccc3Cl)CC2)ccc1OCC(=O)N1CCOCC1,-28.6
12,O=C(COc1ccc(Br)cc1Cl)NC1CCN(Cc2ccccc2)CC1,-67.3
13,O=C1N=C(N2CCN(c3ccccc3)CC2)S/C1=C\c1ccco1,-66.1
14,Cc1ccc(Cn2c(SCc3cccnc3)nc3c2c(=O)n(C)c(=O)n3C)cc1,-0.713
15,Cc1cccc(C2c3[nH]c4ccccc4c3CCN2C(=O)Cc2n[nH]c(C)n2)n1 (centres unmarked),5.57
16,Cl.O=C(NCCN1CCOCC1)c1cn(-c2ccccc2)nc1-c1cccs1,-25.6
17,O=C(CSc1nnc(-c2ccncc2)n1-c1ccccc1)Nc1ccc(C(=O)O)cc1,25.5
18,COc1ccc(NC(=O)CN2CCCN(S(=O)(=O)c3ccc(F)cc3)CC2)cc1,-36.5
19,NC(=O)C(=O)N/N=C/c1c2ccccc2cc2ccccc12,-11.1
20,CCOc1cc2[nH]c(=S)n(CCCN3CCCC3=O)c(=O)c2cc1OCC,-23.5
21,CSc1ncc(CN2CCCC(C(=O)c3sccc3C)C2)cn1 (centres unmarked),-55.2

row,SMILES,"hERG current change (%, negative = inhibition) at 10uM [%]"
1,COc1ccc(CCNC(C)C(=O)Nc2ccc(S(N)(=O)=O)cc2)cc1 (centres unmarked),-9.23
2,Cc1ccccc1C(=O)NC1CC2CCC(C1)N2Cc1ccccc1 (centres unmarked),-25
3,CNC(=S)N1CCN(CCN=Cc2c(O)n(-c3ccc(C)cc3)c(=S)[nH]c2=O)CC1,21.2
4,COc1ccccc1C1c2ccc3ccccc3c2Oc2ncn(CCN(C)C)c(=N)c21 (centres unmarked),-61.8
5,O=C(CSc1nncc(=O)[nH]1)NC1CCCCC1,27
6,CCn1c(SCC(=O)Nc2ccc(NC(C)=O)cc2)nc2c1c(=O)n(C)c(=O)n2C,24.7
7,CCOc1ccc(C(=S)N2CCCC2)cc1,-7.78
8,COc1cc(O)c(C(CC(=O)N2CCCC(C)C2)c2ccc3c(c2)OCO3)c(OC)c1 (centres unmarked),-5.66
9,Oc1ccc(Br)cc1-c1cc(-c2ccc(Cl)cc2)n[nH]1,7.99
10,Cc1cccc(NC(=O)CSCC(=O)Nc2cc(Cl)ccc2N2CCOCC2)c1,-31
11,NS(=O)(=O)c1ccc(CCNC(=O)Nc2ccc(Cl)cc2)cc1,-9.65
12,CCCN1C2CCCC1CC(NC(=O)c1ccc(Br)cc1)C2 (centres unmarked),-66.3
13,CCN1C(=O)CC(NCc2ccc3c(c2)OCO3)C1=O (centres unmarked),-9.23
14,COc1ccc(C)cc1NC(=O)c1ccc(NC(=O)CC2SC(N3CCCC3)=NC2=O)cc1 (centres unmarked),18.2
15,c1ccc(-c2nnc(OCC3CCCO3)c3ccccc23)cc1 (centres unmarked),-10.8
16,COCCNC(=O)C1CC(=O)N(c2ccc(F)c(Cl)c2)C1 (centres unmarked),-2.89
17,Cc1ccc(-n2cnnn2)cc1Cl,-18.8
18,COc1ccc(-n2cnc3cc(C(=O)N4CCC5(CC4)OCCO5)ccc32)cc1,-42.8
19,O=C(NC1CCCN(Cc2ccc(Cl)cc2)C1)c1cccc(F)c1 (centres unmarked),-61.3
20,CCOc1ccc(OCC)c(NC(=O)C2CCN(S(=O)(=O)c3c(C)[nH]c(=O)[nH]c3=O)CC2)c1,7.51

# Source: article PMC4336329 (PLoS ONE, 2015)
